This note sets out measurements from PubChem BioAssay (NCATS).

Structures are written as SMILES. Where “and” joins values, the source holds several entries; their conditions need not be identical. Identical values can stand only once. Calls of active or inactive are those of the source. Calls follow the shape of the full dose curve.
Potency is read from the fitted curve at half-maximal effect.

Glucocorticoid receptor (Homo sapiens), sequence (P04150 whole entry, looked up): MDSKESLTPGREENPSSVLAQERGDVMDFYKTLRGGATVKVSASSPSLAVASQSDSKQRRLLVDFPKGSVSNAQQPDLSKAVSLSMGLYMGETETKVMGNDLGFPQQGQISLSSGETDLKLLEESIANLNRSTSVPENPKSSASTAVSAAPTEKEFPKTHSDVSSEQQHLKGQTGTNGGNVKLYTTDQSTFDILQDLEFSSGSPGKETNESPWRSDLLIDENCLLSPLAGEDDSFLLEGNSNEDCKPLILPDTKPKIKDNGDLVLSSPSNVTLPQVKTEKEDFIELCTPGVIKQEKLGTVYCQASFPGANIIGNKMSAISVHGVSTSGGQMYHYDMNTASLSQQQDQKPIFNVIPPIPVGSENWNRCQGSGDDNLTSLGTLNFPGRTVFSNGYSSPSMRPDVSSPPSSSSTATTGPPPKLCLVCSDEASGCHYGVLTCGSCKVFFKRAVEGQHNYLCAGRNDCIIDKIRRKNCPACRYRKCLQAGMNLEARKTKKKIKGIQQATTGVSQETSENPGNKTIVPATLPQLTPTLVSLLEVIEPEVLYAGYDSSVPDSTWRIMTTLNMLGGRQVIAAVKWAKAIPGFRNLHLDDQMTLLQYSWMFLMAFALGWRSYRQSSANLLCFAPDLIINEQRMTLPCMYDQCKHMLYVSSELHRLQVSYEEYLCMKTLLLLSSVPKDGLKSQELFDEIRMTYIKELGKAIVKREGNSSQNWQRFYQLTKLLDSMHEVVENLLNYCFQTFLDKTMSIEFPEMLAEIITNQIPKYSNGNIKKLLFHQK

This assay deals with Glucocorticoid receptor (Homo sapiens) (UniProt P04150). Put plainly: GR-EFC Redistribution (AID 451). The note with it: CHO-K1 GR-EFC translocation, beta-gal luminescence, 2 h. The text has this:
NIH Molecular Libraries Screening Centers Network [MLSCN]
NIH Chemical Genomics Center [NCGC]
The glucocorticoid receptor (GR) is a cytoplasmic receptor that belongs to the nuclear receptor family of ligand-dependent transcription factors. Upon glucocorticoid binding to its receptor, the glucocorticoid-GR complex translocates into the nucleus, where it binds as a dimer to specific DNA sequences (glucocorticoid response elements), enhancing or suppressing transcription of a wide variety of glucocorticoid-responsive genes. In addition to their important roles in normal physiology and metabolism, glucocorticoids are administered exogenously as treatments for a wide variety of allergic, autoimmune, and neoplastic conditions. Identification of compounds that modulate aspects of GR signalling would be useful in dissecting glucocorticoid response pathways as well as developing GR modulators with more targeted clinical effects.
Traditionally, GR modulators have been identified using receptor binding or direct transactivation assays. However, assays for glucocorticoid-dependent nuclear translocation can also be used to screen for compounds affecting GR signaling.
Immunocytochemical staining has been used to assay for GR translocation, but is not suitable for high throughout screening due to the multiple reagent addition and wash steps required. Recently, a novel cell-based GR assay in Enzyme Fragment Complementation (EFC) format was developed by DiscoveRx (Fremont, CA). The assay uses EFC of b-galactosidase (b-gal) as an indicator of GR-translocation in engineered CHO-K1 biosensor cells. The enzyme acceptor (EA) fragment of b-gal resides in the nucleus , as designed through the use of a proprietary set of sequence additions and modifications. The small peptide enzyme donor (ED) fragment of b-gal is fused directly to the C-terminus of GR, and is localized in the cytoplasm is the absence of receptor signaling. Upon binding to a GR ligand, the complex translocates to the nucleus, where intact enzyme activity is restored by complementation and b-gal activity is detected. We optimized this GR-EFC assay in homogenous 1536-well plate assay format for high throughput screening.
NCGC Assay Protocol Summary:
CHO-K1 cells stably expressing NLS-enzyme acceptor fragment (EA) of b-gal and GR-enzyme donor (ED) fragment of b-gal were maintained in F12 medium (Invitrogen, Carlsbad, CA) at 37 Celsius degrees under a humidified atmosphere containing 5% CO2 and 95% air. The medium contained 10% FBS, 2 mM L-glutamine, 50 U/ml penicillin 50 ug/ml streptomycin, and 250 ug/ml hygromycin and 500 ug/ml G418 (Invitrogen).
GR-translocation was measured beta-gal enzyme activity using the PathHunter Detection Kit containing cell membrane permeablizing reagent and beta-gal substrate (DiscoveRx, Fremont, CA). All compounds were screened as titrations from 0.6 nM to 46 uM final concentration. The assay was performed in 1536-well format as follows:
5 uL cell suspension (1,000 cells)/well
Incubation at 37 Celsius degrees for two hours
1.25 uL 1X detection buffer from the kit supplied by DiscoveRx
Incubation at room temperature for one hour
Read plate in luminescence mode in ViewLux plate reader (PerkinElmer)
Keywords: NIH Roadmap, MLSCN, MLI, MLSMR, GR-EFC, GREFC, qHTS, NCGC
In the case of `C(#CCN1CCCC1)CN1CCCC1`, the Potency is > 20.6 µM (inactive).
To `CN1CCN(c2ncc3ncc(=O)n(C)c3n2)CC1` belongs > 46 µM (inactive); to `N#Cc1ccc(CN2CCCC3(CCN(C(=O)Oc4ccccc4)CC3)C2)cc1`, > 46 µM (inactive).
`COCC(=O)N1CCC2(CCCN(Cc3ccncc3)C2)CC1`: the Potency is > 46 µM (inactive).
The result for `C=C1[C@@H]2CC[C@H]3[C@@]4(C)C[C@@H](O[C@@H]5O[C@H](CO)[C@H](OS(=O)(=O)O)[C@@H](OS(=O)(=O)O)[C@@H]5OC(=O)CC(C)C)C[C@@H](C(=O)O)[C@H]4CC[C@@]3(C2)[C@H]1O` reads > 20.6 µM (inactive).
For the compound `COc1ccc(NC(=O)N2CC[C@@]3(CCCN(C(=O)Oc4ccccc4)C3)C2)cc1`, the Potency is > 46 µM (inactive).
To `CCCN(CCC)C(=O)Cc1c(-c2ccc(Cl)cc2)nc2c(Cl)cc(Cl)cn12` belongs > 46 µM (inactive); to `C#C[C@@]1(O)CC[C@@H]2[C@@H]3CCC4=CC(=O)CC[C@@]4(C)[C@H]3CC[C@]21C`, > 20.6 µM (inactive); to `O=C(Oc1ccccc1)N1CCC2(CC1)CN(C(c1ccccc1)c1ccccc1)C2`, > 46 µM (inactive).
As to `O=C(c1cnccn1)N1CCC2(CC1)CN(Cc1ccncc1)C2`, the Potency is > 46 µM (inactive).
To `CN(C)[C@@H]1C(=O)C(C(N)=O)=C(O)[C@]2(O)C(=O)C3=C(O)c4c(O)ccc(Cl)c4[C@](C)(O)[C@H]3C[C@@H]12` belongs > 20.6 µM (inactive); to `C[C@@]12CCC(=O)C=C1C=C[C@H]1[C@H]3CC[C@](O)(CCC(=O)O)[C@]3(C)CC[C@@H]12`, > 20.6 µM (inactive).
The result for `CN1CCC2=C[C@H](O)[C@@H]3OC(=O)c4cc5c(cc4[C@H]3[C@H]21)OCO5` reads > 20.6 µM (inactive); that for `CCN1C[C@]2(C)CC[C@H](OC)[C@@]34[C@@H]2[C@H](OC(C)=O)[C@]2(OCO[C@@]25C[C@@H](OC)[C@@H]2C[C@@]3(O)[C@H]5[C@@H]2OC)[C@H]14`, > 20.6 µM (inactive).
On to `COC1=CC(=O)O[C@@H](/C=C\c2ccccc2)C1`, for which the Potency was > 20.6 µM (inactive).
With `C=C[C@]12CN(C)[C@H]3C1[C@@]1(C(=O)Nc4ccccc41)[C@H]1C[C@H]2[C@H]3CO1`, the Potency is > 20.6 µM (inactive).
The result for `CC(=O)OCC(=O)[C@@H]1CC[C@H]2[C@H]3CC[C@H]4C[C@@H](O)CC[C@]4(C)[C@@H]3C(=O)C[C@@]12C` reads > 20.6 µM (inactive); that for `O=c1ccc2cc(O[C@H]3O[C@@H](CO)[C@@H](O)[C@@H](O)[C@@H]3O)c(O)cc2o1`, > 20.6 µM (inactive).
The result for `Oc1ccc2c3c1O[C@H]1[C@@H](O)CC[C@]4(O)[C@H](C2)N(CC2CCC2)CC[C@@]314` reads > 20.6 µM (inactive); that for `O=C(Oc1ccccc1)N1CCC2(CCCN(C(c3ccccc3)c3ccccc3)C2)CC1`, > 46 µM (inactive); that for `CS(=N)(=O)CC[C@@H](N)C(=O)O` (stereo not given in full), > 46 µM (inactive) and > 20.6 µM (inactive).
The result for `CCN1C[C@]2(COC)CC[C@H](O)[C@@]34[C@@H]5C[C@H]6[C@@H](OC)[C@H]5[C@](O)(C[C@@H]6OC)[C@@](O)([C@@H](OC)[C@H]23)[C@@H]14` reads > 20.6 µM (inactive).
With `COc1ccc2c(c1O)-c1c(OC)c(OC)cc3c1[C@H](C2)N(C)CC3`, the Potency was > 20.6 µM (inactive) and > 46 µM (inactive).
The result for `CN1CCCC2(CCN(C(=O)c3ccncc3)CC2)C1` reads > 46 µM (inactive); that for `CC[C@H](CO)NC(=O)[C@H]1C=C2c3cccc4[nH]cc(c34)C[C@@H]2N(C)C1`, > 20.6 µM (inactive).
Consider `CCNC[C@H](O)c1cccc(O)c1`, for which the Potency is > 20.6 µM (inactive).
The result for `CC(=O)O[C@H]1CC[C@@]2(C)C(=CC[C@@H]3[C@H]2CC[C@]2(C)C(=O)CC[C@H]32)C1` reads > 20.6 µM (inactive); that for `COc1cc2c(cc1O)C[C@H]1c3c(cc(OC)c(O)c3-2)CCN1C`, > 46 µM (inactive); that for `c1csc(CN2CC3(CCNCC3)C2)n1`, > 46 µM (inactive).
For the compound `CNC[C@H](O)c1ccc(O)cc1`, the Potency was > 46 µM (inactive) and > 20.6 µM (inactive).
On to `N#Cc1ccc(CN2CC[C@@]3(CCCN(C(=O)Oc4ccccc4)C3)C2)cc1`, for which the Potency was > 46 µM (inactive).
The result for `CN1CCC2(CC1)CCN(C(=O)Oc1ccccc1)CC2` reads > 46 µM (inactive).
As to `CCc1c(C(=O)OC)ncc2[nH]c3cc(OC)c(OC)cc3c12`, the Potency was > 46 µM (inactive).
The result for `O=C(Nc1cccc(F)c1)N1CC2(CCNCC2)C1` reads > 46 µM (inactive).
Regarding `O=C(c1ccco1)N1CCC[C@@]2(CCN(Cc3ccncc3)C2)C1`, the Potency was > 46 µM (inactive).
The result for `COc1ccc(C(=O)OC2C[C@H]3CC[C@@H](C2)N3C)cc1OC` (stereo not given in full) reads > 20.6 µM (inactive).
To `CC(C)c1c(CN(C)[C@@H](C)Cc2ccccc2)n(C)n(-c2ccccc2)c1=O` belongs > 20.6 µM (inactive); to `c1ccc(N2CCCC3(CCNCC3)C2)nc1`, > 46 µM (inactive).
With `O=C(c1ccco1)N1CCC2(CC1)CN(Cc1ccncc1)C2`, the Potency was > 46 µM (inactive).
With `CC(C)(O)/C=C\C(=O)[C@](C)(O)[C@H]1[C@H](O)C[C@]2(C)[C@@H]3CC=C4[C@@H](C=C(O)C(=O)C4(C)C)[C@]3(C)C(=O)C[C@@]12C`, the Potency was > 9.22 µM (inactive).
